ChEMBL document CHEMBL4888484, “Replenishing the malaria drug discovery pipeline: Screening and hit evaluation of the MMV Hit Generation Library 1 (HGL1) against asexual blood stage Plasmodium falciparum ,using a nano luciferase reporter read-out” (2022)
Out of some 150,000 compounds screened, about 540 (0.36%) showed an effect of 50% or more. This excerpt belongs to a sample that is enriched for strong results.

system: Plasmodium falciparum; test: Primary screen in NF54 nanoGlo assay, in single point, at 2uM, 72h; a lower Z score goes with more inhibition; assay type: functional, Erythrocyte; details: timepoint 72 hour

| Compound | % Inhibition [%] | Z score |
| --- | --- | --- |
| Cc1ccc(N2COc3cc4c(cc3C2)OCO4)cc1C | -10 | 1.51 |
| Cc1[nH]ncc1CCCNCc1cccc(O)c1 | 39 | -0.35 |
| CCC(CC)C(=O)Nc1cc(C2CC2)nn1-c1nc(-c2ccccc2)cc(=O)[nH]1 | 69 | -9.47 |
| COc1ccc(C(=O)NCCCc2nnc3ccccn23)o1 | -9 | 1.7 |
| CCOC(=O)c1nc(NCC2CCN(Cc3ccccc3F)CC2)c2ccccc2n1 | -6 | 1.09 |
| Cc1n[nH]nc1-c1nc(-c2ccncc2)nn1[C@H]1CCS(=O)(=O)C1 | -6 | 0.87 |
| Cc1cc(C(=O)NCCOc2ccccc2)c(C)s1 | -17 | 2.3 |
| COCC(=O)N1CCc2cc3ccc2[C@@H]1c1cccc(c1)OCCCNC(=O)c1cc(ccc1O)O3 | -2 | 0.47 |
| CCC[N+]1(CC#CC2(O)CCCCC2)CCOCC1 | -9 | 1.67 |
| CC(=O)N1CCC(C(NC(=O)c2cccs2)C(=O)N2CCCCC2C)CC1 (centres undefined) | 4 | -0.78 |
| Fc1cnc(OC2Cc3ccccc3C2)nc1 | 60 | -5.26 |
| N#Cc1c(CN2CCOCC2)cc(=O)n2c1[nH]c1ccccc12 | 35 | -0.01 |
| CCCCn1c(NC(=O)c2ccccc2Cl)c(S(=O)(=O)c2ccccc2)c2nc3ccccc3nc21 | -7 | 0.7 |
| CC(C)(C)OC(=O)N[C@@H]1CCCN(Cc2nc(-c3ccco3)no2)C1 | -11 | 1.1 |
| Cc1c(-c2nn(-c3nc(C4CC4)cc(C(F)(F)F)n3)c(-c3cnn(C)c3C)c2Cl)cnn1C | 76 | -8.32 |
| CC[C@@H](COc1ccccc1)NC(=O)CC1CCNCC1 | 9 | -1.66 |
| Nc1ccc(F)cc1NC(=O)c1coc(-c2ccccc2)n1 | -10 | 1.7 |
| CCCN(CCC)C(=O)CN1CCN(Cc2ccc3c(c2)CCO3)CC1 | -11 | 1.43 |
| CN1CC[C@@]2(CCC1=O)CN(c1ccnc3ccc(Cl)cc13)CCN2C | -4 | 0.66 |
| COc1cccc(CCn2ccnc2C(C)C)c1 | -4 | 0.93 |
| Cc1ccc(CN2CCN(CC(=O)Nc3cc(C)on3)C(=O)C2=O)cc1 | 0 | -0.03 |
| CCC(=O)NCc1nc2c(n1C)CN(C(=O)c1ccc(CC)cc1)CC2 | 2 | -0.2 |
| CN(Cc1cccc(N(C)C)c1)Cc1csc(-c2ccoc2)n1 | -5 | 0.54 |
| CC(=O)c1cccc(NC(=O)N2CCC3(CCC3)C2)c1 | -6 | 1.19 |
| CC(C)(C)OC(=O)N1CC(OC(=O)CC2(CS(C)(=O)=O)CC2)C1 | -13 | 1.78 |
| CC1CC(C(=O)Nc2[nH]c(=O)ncc2F)CC(C)(C)C1 (centres undefined) | 92 | -13.24 |

| Compound | % Inhibition [%] | Z score |
| --- | --- | --- |
| FC(F)(F)c1ccc(-c2nc(Cn3ccnn3)co2)cc1 | 89 | -0.03 |
| CCn1nnc2cc(C(=O)N3CCN(C(c4ccccc4)c4ccccc4)CC3)ccc21 | 32 | -3.63 |
| O=C(Nc1ccc(Cl)cn1)c1cccc2ccccc12 | -6 | 1.15 |
| CC(CCO)C1(CNC(=O)NCC2CCCO2)CCC1 (centres undefined) | -7 | 1.25 |
| FC(F)(F)c1ccc(-c2nc(CN(Cc3ccccc3)Cc3ccccc3)cs2)cc1 | 0 | 0.08 |
| C[C@@H](c1cccnc1)N(C)CC(=O)Nc1nccs1 | 9 | -1.03 |
| Cc1cccc(Cc2c(C)nn(-c3nc(C)cc(C)n3)c2O)c1 | 36 | 2.2 |
| CNc1ncc(C(=O)N2CCC[C@H](C(=O)c3cc(C)c(OC)c(C)c3)C2)cn1 | 4 | -0.72 |
| Cn1cc(Cl)cc1C(=O)N1CCN(Cc2ccccc2F)C(=O)C1 | -2 | 0.24 |
| Cc1cc(CN(C)c2ccnc3cc(Br)cnc23)no1 | 12 | -0.99 |
| Cc1ccccc1C(=O)N1C(C(=O)NC(C)c2ccccc2)COC12CCN(C(=O)CC(C)(C)C)CC2 (centres undefined) | -5 | 0.47 |
| Cn1nc(-c2nc(-c3ccc(F)cc3)no2)c2c1CCN(C(=O)c1cccc(Cl)c1)C2 | 66 | -7.55 |
| CO[C@H]1CCOC[C@@H]1NC1CCN(c2ncc3ccc(F)cc3n2)CC1 | 1 | -0.16 |
| CCN(CC)Cc1cnc2c(C(=O)N(C)C3Cc4ccccc4C3)cnn2c1 | -6 | 0.83 |
| COc1ccc(-c2nc3ccc(Cc4ccc5nc(-c6ccc(OC)cc6)c(-c6ccc(OC)cc6)nc5c4)cc3nc2-c2ccc(OC)cc2)cc1 | 11 | -2.21 |
| CC(C)N(C)C(=O)C1CCN(C(=O)[C@@H](N)C(C)(C)C)CC1 | -1 | 0.1 |
| COc1ccc(C(=O)CN2C=CCC=C2c2nc(-c3ccc(Cl)cc3)cs2)cc1 | 75 | -6.73 |
| COc1ccc(CNC/C=C/c2ccccc2)cc1 | -20 | 2.3 |
| CCOC[C@@H](O)CN(Cc1c(-c2ccccc2)noc1N1CCC(C)CC1)CC1CC1 | 35 | 0.79 |
| CCOc1ccc(C2c3[nH]c4ccccc4c3C[C@H]3C(=O)N(C4CCN(Cc5ccccc5)CC4)CC(=O)N23)cc1OC (some centres undefined) | 79 | -7.03 |
| O=C(O)C[C@@H]1CN(C(=O)c2ccc3c(c2)OCO3)C[C@@H]1c1c[nH]nn1 | -3 | 0.47 |
| c1ccc2c(C(c3c[nH]c4ccccc34)c3c[nH]c4ccccc34)c[nH]c2c1 | -27 | 3.19 |
| Cc1ccc2[nH]c3c(c2c1)C[C@@H](N1C(=O)CN(CC(C)C)C1=O)CC3 | -3 | 0.39 |
| CNc1nc(NCCc2ccccc2)nc2ccccc12 | 83 | -8.48 |
| CN(C)c1nc(N)cc(-c2ccc(-n3cccn3)cc2)n1 | -1 | 0.21 |
| O=C(Cn1nnc2ccccc21)N(Cc1cccnc1)C1(C(=O)Nc2ccc3c(c2)OCO3)CCCCC1 | 36 | -0.52 |
